Cy5 interf NS3h: Cy5 fluorescence interference, HCV helicase counter-screen; Cy5-dT15 DNA with NS3h; actives lie on both sides; signal over control mean, under 1 quenches; fluorescence interference ratio at 100 µM; 16,000 tested, 6% active; AID 720488;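 active = compound fluorescence over control fluorescence at most 0.8, a quencher, or at least a set upper limit, an enhancer; inactive = ratio between 0.8 and the set upper limit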
NS3h inh CB: hepatitis C NS3 helicase inhibition, primary screen; inhibition, % at 100 µM; NS3h Cy5-dT15 DNA binding, fluorescence polarization; 16,000 tested, 1.6% active; AID 687043;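 active = inhibition above the average over every tested compound plus 3 SD, cut at about 40% in these data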
NS3h confirm: hepatitis C NS3 helicase inhibition, confirmation. NS3h binding to Cy5-dT15 DNA, fluorescence polarization. shares compounds with NS3h inh CB. 240 tested, 20% active. AID 720485. inhibition, % at 100 µM;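 active = percent inhibition of 50% or more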
SSB FP counter: counter-screen for HCV NS3 helicase inhibitors: E. coli SSB binding. E. coli SSB binding Cy5-dT15, fluorescence polarization. inhibition, % at 100 µM. AID 720486. shares compounds with NS3h inh CB. 240 tested, 40% active;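 active = inhibition of at least 50%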;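 also: displacers lower Cy5 polarization so higher inhibition means more SSB displaced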
Target sequence (P0AGE0 whole entry, looked up): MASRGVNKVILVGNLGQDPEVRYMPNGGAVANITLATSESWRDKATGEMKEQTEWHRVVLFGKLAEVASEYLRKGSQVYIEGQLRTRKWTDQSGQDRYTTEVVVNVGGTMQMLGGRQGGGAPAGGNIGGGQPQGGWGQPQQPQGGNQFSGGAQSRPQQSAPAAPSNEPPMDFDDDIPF
Cy5 SSB fluor CB: counter-screen for HCV NS3 helicase inhibitors: fluorescence interference; fluorescence interference ratio at 100 µM; shares compounds with NS3h inh CB; Cy5-dT15/E. coli SSB fluorescence interference; actives lie on both sides; 240 tested, 8% active;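 active = fluorescence interference ratio at or above 1.2, signal boosting, or at or below 0.8, signal quenching; inactive = ratio between 0.8 and 1.2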
Cy5 fluor confirm: Cy5 fluorescence interference, confirmation counter-screen | shares compounds with NS3h inh CB | Cy5-dT15 DNA/NS3h fluorescence interference counterscreen | fluorescence interference ratio at 100 µM, hits read low | 240 tested, 44% active;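 active = fluorescence interference ratio at or below 0.8 quencher or at or above a set limitenhancer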
A number is an active result; i = inactive. Hits are enriched below; roughly 6.8% of the tested compounds scored in any of these assays.

SMILES | Cy5 interf NS3h | NS3h inh CB | others
COc1ccccc1C1(CCNCc2ccc(N(C)C)cc2)CCOC(C)(C)C1 (stereo unspecified) | i | i
COc1ccc(C=C(C#N)C#N)cc1O | i | i
O=C(Nc1ccc(Cl)cc1C(=O)c1ccccc1)c1ccc([N+](=O)[O-])cc1 | i | i
Cc1ccc(C2c3c(c4ccccc4oc3=O)Oc3c2c(=O)oc2ccccc32)cc1 | i | i
CN(C)c1ccc(C=C2C(=O)NC(=S)N(c3ccccc3F)C2=O)cc1 | i | i
Cc1cc(OCC(N)=O)c2c3c(c(=O)oc2c1)CCC3 | i | i
O=C(Nc1cccc2ccccc12)NC1CN2CCC1CC2 (stereo unspecified) | i | i
CC(C)Oc1ccc(Br)cc1C=C1C(=O)NC(=O)NC1=O | i | i
COc1ccc(CN2CCN(Cc3cccc(Br)c3)CC2)cc1Br | i | i
O=C1NC(=O)C(=Cc2ccccc2OCc2ccccc2Cl)C(=O)N1 | 0.584 | 56.0 | NS3h confirm=i;SSB FP counter=i;Cy5 SSB fluor CB=i;Cy5 fluor confirm=0.733
CCC1(CCC(C)C)C(=O)NC(=O)N(C(=O)c2ccc(F)cc2)C1=O (stereo unspecified) | i | i
CCOc1cc(C=C2C(=O)NC(=S)NC2=O)ccc1OCc1c(C)no[n+]1[O-] | i | i
COc1ccc(C=C(C#N)C#N)c(OC)c1 | i | i
CSc1ccc(CN2CCN(Cc3ccc(Br)cc3)CC2)cc1 | i | i
Cc1ccc(-c2ccc(C=C3C(=O)NC(=S)NC3=O)o2)cc1[N+](=O)[O-] | i | 41.8
O=C1NC(=S)N(c2ccc(Br)cc2)C(=O)/C1=C/c1ccc(-c2ccc(C(=O)O)cc2)o1 | i | i
CN1C(=O)C(=Cc2ccc(-c3cccc(C(=O)O)c3)o2)C(=O)N(C)C1=O | i | i
O=C1NC(=S)NC(=O)C1CCCC=C(Cl)Cl | i | i | NS3h confirm=i;SSB FP counter=i;Cy5 SSB fluor CB=i;Cy5 fluor confirm=i
O=[N+]([O-])c1ccc(N2CCNCC2)cc1NCCc1ccccc1 | 0.783 | i
COC(=O)c1ccc(-c2ccc(C=C3C(=O)NC(=S)NC3=O)o2)cc1 | i | i
O=C(NC(Oc1ccccc1Br)C(Cl)(Cl)Cl)c1ccco1 (stereo unspecified) | i | i
O=[N+]([O-])c1ccc(NCCOc2cccc3ccccc23)c2ncccc12 | 0.752 | i
O=C1NC(=O)C(=Cc2ccc(O)c(O)c2)C(=O)N1 | i | i
O=C1NC(=O)C(=Cc2ccc(-c3ccccc3C(=O)O)o2)C(=O)N1 | i | 67.5 | NS3h confirm=54.2;SSB FP counter=i;Cy5 SSB fluor CB=i;Cy5 fluor confirm=i
Cc1ccc(N2C(=O)NC(=O)/C(=C/c3ccc(-c4cccc(C(=O)O)c4)o3)C2=O)cc1 | i | 50.2 | NS3h confirm=89.1;SSB FP counter=69.7;Cy5 SSB fluor CB=i;Cy5 fluor confirm=i
SMILES | Cy5 interf NS3h | NS3h inh CB | others
O=C1CC(=O)N(c2ccc(Cl)c(Cl)c2)C(=S)N1 | 0.619 | i
CCOc1ccc(NC(=S)NC2CN3CCC2CC3)cc1 (stereo unspecified) | i | i
O=C(CNS(=O)(=O)c1ccccc1)Nc1ccc(Br)cc1C(=O)c1ccccc1 | i | i
CCCCOC(=O)COc1cc(C)cc2oc(=O)c3c(c12)CCC3 | i | 53.6 | NS3h confirm=i;SSB FP counter=i;Cy5 SSB fluor CB=i;Cy5 fluor confirm=i
O=C1NC(=O)C(=Cc2ccc(-c3cc([N+](=O)[O-])ccc3O)o2)C(=O)N1 | 1.7 | 185.2 | NS3h confirm=100.0;SSB FP counter=100.0;Cy5 SSB fluor CB=i;Cy5 fluor confirm=i
Cc1cc(OCc2ccccc2)c2c3c(c(=O)oc2c1)CCC3 | i | i
Cc1cc(-c2ccc(C=C3C(=O)NC(=S)NC3=O)o2)cc([N+](=O)[O-])c1C | i | i
Cc1ccc(N2C(=O)/C(=C/c3ccc(-c4ccc(C(=O)O)cc4)o3)C(=O)NC2=S)cc1 | i | 50.3 | NS3h confirm=i;SSB FP counter=62.4;Cy5 SSB fluor CB=i;Cy5 fluor confirm=i
Cc1ccc(N2C(=O)CC(=O)NC2=S)cc1 | i | i
CCN(CC)CCNC(=O)CN1CCCC1=O | i | i
CCN1C(=O)C(=Cc2ccc(N(CC)CC)cc2)C(=O)N(CC)C1=S | 1.98 | 54.6 | NS3h confirm=i;SSB FP counter=i;Cy5 SSB fluor CB=i;Cy5 fluor confirm=1.4
